# Data from PubChem BioAssay.
# Calls of active or inactive are those of the source.
# Key:
# [1] = tested on: Plasmodium falciparum Sir2 (PF13_0152, Sir2A); experiment: Plasmodium falciparum Sir2A binding compounds – biochemical, small-molecule microarray, 635 nm fluorescence, primary screen (AID 1098); details: fluorescence 635 nm, higher = more signal;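 also: score merges spot fluorescence intensity with its signal-to-noise ratio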
# [2] = probe aDKK1 binding to arrayed compounds – biochemical, biotinylated probe, 635/667 nm fluorescence, primary screen (AID 1099); details: small-molecule microarray, higher = more signal;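 also: score merges 667nm spot fluorescence with signal to noise across triplicate slides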
# [3] = probe aCHRDL2 binding to arrayed compounds – biochemical, biotinylated probe, 635/667 nm fluorescence, primary screen (AID 1100); details: small-molecule microarray, higher = more signal
# [4] = change in splice reporter luminescence, either direction, cell-based, HEK293, spliceosome inhibition project, primary screen (AID 1101); details: HEK293 splicing luciferase reporter, 24 h, higher = more signal, called active from +8 up or from −8 down;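 also: HEK293 cells carrying a splicing-competent luciferase reporter gene; test concentration not given here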
# [5] = biological target: Fibroblast growth factor 10 (Homo sapiens) (UniProt O15520); experiment: compounds binding fibroblast growth factor 10 – biochemical, small-molecule microarray, 635 nm fluorescence, primary screen (AID 1102); details: FGF10 binding, fluorescence 635 nm, higher = more signal
# Chain of Fibroblast growth factor 10 (Homo sapiens) (O15520 whole entry, looked up): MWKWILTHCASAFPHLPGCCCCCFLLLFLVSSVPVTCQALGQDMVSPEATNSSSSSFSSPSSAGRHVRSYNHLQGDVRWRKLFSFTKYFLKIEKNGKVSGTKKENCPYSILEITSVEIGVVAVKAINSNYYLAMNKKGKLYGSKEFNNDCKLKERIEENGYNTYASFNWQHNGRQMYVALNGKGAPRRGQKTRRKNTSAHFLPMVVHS
# [6] = tested on: glycogen synthase kinase-3 (GSK3A per assay name; protocol says GSK3B); experiment: compounds binding glycogen synthase kinase-3 – biochemical, small-molecule microarray, 635 nm fluorescence, GSK3A, primary screen (AID 1103); details: fluorescence 635 nm, higher = more signal; also: the record names both GSK3A and GSK3B
# [7] = biological target: Epidermal growth factor receptor (Homo sapiens) (UniProt P00533); experiment: compounds binding epidermal growth factor receptor – biochemical, small-molecule microarray, 635 nm fluorescence, primary screen (AID 1104); details: EGFR binding, higher = more signal;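 also: score merges 667 nm emission intensity with spot signal to noise over triplicate slides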
# Chain of Epidermal growth factor receptor (Homo sapiens) (P00533 whole entry, looked up): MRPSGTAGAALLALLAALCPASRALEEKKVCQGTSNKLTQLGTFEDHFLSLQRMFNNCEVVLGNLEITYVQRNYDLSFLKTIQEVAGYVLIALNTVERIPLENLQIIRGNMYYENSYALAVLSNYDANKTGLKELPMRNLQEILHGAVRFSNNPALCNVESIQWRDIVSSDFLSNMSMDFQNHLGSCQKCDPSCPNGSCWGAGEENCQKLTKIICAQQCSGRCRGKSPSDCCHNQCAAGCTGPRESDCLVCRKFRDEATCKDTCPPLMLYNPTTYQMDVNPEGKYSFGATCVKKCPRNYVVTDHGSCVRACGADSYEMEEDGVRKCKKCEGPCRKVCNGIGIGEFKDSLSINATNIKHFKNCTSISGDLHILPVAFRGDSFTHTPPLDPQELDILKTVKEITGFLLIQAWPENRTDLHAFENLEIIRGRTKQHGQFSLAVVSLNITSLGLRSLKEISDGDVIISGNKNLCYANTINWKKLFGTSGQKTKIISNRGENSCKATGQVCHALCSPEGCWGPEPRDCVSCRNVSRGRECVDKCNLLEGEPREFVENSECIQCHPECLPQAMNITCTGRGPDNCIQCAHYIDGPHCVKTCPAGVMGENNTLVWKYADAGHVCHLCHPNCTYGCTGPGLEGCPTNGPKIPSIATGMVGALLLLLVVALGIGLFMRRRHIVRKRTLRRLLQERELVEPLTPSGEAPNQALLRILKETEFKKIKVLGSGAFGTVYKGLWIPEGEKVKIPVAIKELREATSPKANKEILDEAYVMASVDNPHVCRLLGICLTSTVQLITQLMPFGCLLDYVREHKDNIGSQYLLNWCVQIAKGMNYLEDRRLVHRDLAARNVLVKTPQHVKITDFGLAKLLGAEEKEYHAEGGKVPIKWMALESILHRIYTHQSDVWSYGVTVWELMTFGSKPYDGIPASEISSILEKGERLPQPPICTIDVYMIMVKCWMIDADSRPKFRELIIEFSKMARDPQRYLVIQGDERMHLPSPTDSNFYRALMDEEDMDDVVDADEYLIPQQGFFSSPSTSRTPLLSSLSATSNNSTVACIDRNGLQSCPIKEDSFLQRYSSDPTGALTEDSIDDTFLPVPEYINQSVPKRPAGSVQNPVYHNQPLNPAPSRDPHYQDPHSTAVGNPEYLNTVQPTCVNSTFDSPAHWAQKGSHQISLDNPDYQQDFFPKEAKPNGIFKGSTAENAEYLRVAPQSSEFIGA
# [8] = biological target: Follistatin-related protein 3 (Homo sapiens) (UniProt O95633); experiment: compounds binding follistatin-related protein 3 – biochemical, small-molecule microarray, 635 nm fluorescence, primary screen (AID 1105); details: FSTL3 binding, higher = more signal;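 also: score merges emission near 667 nm and signal to noise per printed spot across three slides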
# Chain of Follistatin-related protein 3 (Homo sapiens) (O95633 whole entry, looked up): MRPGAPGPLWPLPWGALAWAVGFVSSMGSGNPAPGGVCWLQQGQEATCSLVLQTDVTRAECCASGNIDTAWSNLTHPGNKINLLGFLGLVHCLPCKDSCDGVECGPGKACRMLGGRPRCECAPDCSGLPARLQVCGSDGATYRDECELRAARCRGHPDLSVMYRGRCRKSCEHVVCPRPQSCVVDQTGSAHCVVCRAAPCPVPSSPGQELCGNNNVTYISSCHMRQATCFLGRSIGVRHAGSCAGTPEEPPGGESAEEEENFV
# [9] = biological target: Dickkopf-related protein 1 (Homo sapiens) (UniProt O94907); experiment: small molecules binding DKK1 protein – biochemical, small-molecule microarray, 635 nm fluorescence scan, primary screen (AID 1106); details: higher = more signal;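 also: score merges emission near 667 nm with signal to noise over three replicate slides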
# Chain of Dickkopf-related protein 1 (Homo sapiens) (O94907 whole entry, looked up): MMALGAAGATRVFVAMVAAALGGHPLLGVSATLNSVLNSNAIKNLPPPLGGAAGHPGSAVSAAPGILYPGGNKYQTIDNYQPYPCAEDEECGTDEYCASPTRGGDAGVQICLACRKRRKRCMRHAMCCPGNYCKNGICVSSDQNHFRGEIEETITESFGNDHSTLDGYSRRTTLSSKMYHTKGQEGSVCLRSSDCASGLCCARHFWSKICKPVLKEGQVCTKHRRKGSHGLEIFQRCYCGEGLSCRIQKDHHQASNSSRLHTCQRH
# [10] = tested on: Inhibin beta A chain (activin A); experiment: small molecules binding activin A – biochemical, small-molecule microarray, 635 nm fluorescence scan, primary screen (AID 1107); details: INHBA, higher = more signal;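 also: mouse activin A protein probed at 4.33 µg/mL on printed slides; score merges bound-protein fluorescence near 667 nm with spot signal-to-noise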
# [11] = tested on: Human papillomavirus type 1a protein E7 (residues 44-93); experiment: small molecules binding HPV E7 44-93 – biochemical, small-molecule microarray, residues 44-93, 635 nm fluorescence, primary screen (AID 1108); details: fluorescence 635 nm, higher = more signal;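 also: E7 fragment applied at 1 µg/mL in TBST for 1 h at 4 C; score combines spot fluorescence with its signal to noise ratio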
# [12] = hepatitis C replication reporter changes, two-sided – Huh7 cells, luciferase reporter, HCV replication inhibitor project, primary screen (AID 1109); details: Huh7 HCV replicon luciferase reporter, 48 h; higher = more signal;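 also: huh7 hepatoma cells harbouring a luciferase neomycin HCV replicon reporter; luciferase luminescence as measure of HCV replicon replication; test concentration not given here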
# [13] = biological target: Left-right determination factor 2 (Homo sapiens) (UniProt O00292); experiment: small molecules binding LEFTY2 protein – biochemical, small-molecule microarray, 635 nm fluorescence scan, primary screen (AID 1110); details: higher = more signal
# Chain of Left-right determination factor 2 (Homo sapiens) (O00292 whole entry, looked up): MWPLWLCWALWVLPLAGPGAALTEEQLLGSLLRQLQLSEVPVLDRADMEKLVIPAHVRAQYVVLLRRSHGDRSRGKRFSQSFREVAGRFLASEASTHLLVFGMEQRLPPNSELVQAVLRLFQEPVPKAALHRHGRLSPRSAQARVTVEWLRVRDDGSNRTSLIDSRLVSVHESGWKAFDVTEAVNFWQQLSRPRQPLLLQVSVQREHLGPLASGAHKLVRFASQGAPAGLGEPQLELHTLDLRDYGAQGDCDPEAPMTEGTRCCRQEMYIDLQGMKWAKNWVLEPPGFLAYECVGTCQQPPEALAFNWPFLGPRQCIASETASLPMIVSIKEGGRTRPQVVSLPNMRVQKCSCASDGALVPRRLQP
# [14] = biological target: Calmodulin-1 (Homo sapiens) (UniProt P0DP23); experiment: small molecules binding calmodulin-1 with EGTA – biochemical, small-molecule microarray, Cy5-labelled CALM1, profiling panel (AID 1111); details: Cy5-CALM1 binding fluorescence, higher = more signal;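 also: labelled calmodulin applied in Tris saline Tween buffer holding calcium plus EGTA and DTT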
# [15] = biological target: Calmodulin-1 (Homo sapiens) (UniProt P0DP23); experiment: small molecules binding Ca-loaded calmodulin-1 – biochemical, small-molecule microarray, Cy5-labelled CALM1, plus calcium, artefact control for SMM control-protein annotation, profiling panel (AID 1112); details: Cy5-CALM1 binding fluorescence, higher = more signal;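 also: score merges spot fluorescence with signal to noise from triplicate slides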
# [16] = probe aWnt5a binding to arrayed compounds – biochemical, biotinylated probe, 635/667 nm fluorescence, primary screen (AID 1113); details: small-molecule microarray, higher = more signal;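 also: score merges 667 nm fluorescence intensity with signal-to-noise per printed feature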
# [17] = probe aShh binding to arrayed compounds – biochemical, biotinylated probe, 635/667 nm fluorescence, primary screen (AID 1114); details: small-molecule microarray, higher = more signal;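 also: probe is biotin-labelled aShh protein from a stem cell growth factor screen; measures binding of labelled protein to compounds printed on the slide; score merges feature fluorescence at 667 nm with signal-to-noise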
# [18] = probe aNog binding to arrayed compounds – biochemical, biotinylated probe, 635/667 nm fluorescence, primary screen (AID 1115); details: small-molecule microarray, higher = more signal;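 also: probe is biotinylated aNog protein used at 0.15 µg/mL for 1 h at 4 C; z-score combines 667 nm fluorescence of each spot with its signal to noise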
# [19] = biological target: Torsin-1A-interacting protein 1 (Homo sapiens) (UniProt Q5JTV8); experiment: compound microarray binding of lysate hLAP1 – cell lysate, small-molecule microarray, COS7 lysate, 635/667 nm fluorescence, primary screen (AID 1116); details: 635 nm fluorescence, higher = more signal
# Chain of Torsin-1A-interacting protein 1 (Homo sapiens) (Q5JTV8 whole entry, looked up): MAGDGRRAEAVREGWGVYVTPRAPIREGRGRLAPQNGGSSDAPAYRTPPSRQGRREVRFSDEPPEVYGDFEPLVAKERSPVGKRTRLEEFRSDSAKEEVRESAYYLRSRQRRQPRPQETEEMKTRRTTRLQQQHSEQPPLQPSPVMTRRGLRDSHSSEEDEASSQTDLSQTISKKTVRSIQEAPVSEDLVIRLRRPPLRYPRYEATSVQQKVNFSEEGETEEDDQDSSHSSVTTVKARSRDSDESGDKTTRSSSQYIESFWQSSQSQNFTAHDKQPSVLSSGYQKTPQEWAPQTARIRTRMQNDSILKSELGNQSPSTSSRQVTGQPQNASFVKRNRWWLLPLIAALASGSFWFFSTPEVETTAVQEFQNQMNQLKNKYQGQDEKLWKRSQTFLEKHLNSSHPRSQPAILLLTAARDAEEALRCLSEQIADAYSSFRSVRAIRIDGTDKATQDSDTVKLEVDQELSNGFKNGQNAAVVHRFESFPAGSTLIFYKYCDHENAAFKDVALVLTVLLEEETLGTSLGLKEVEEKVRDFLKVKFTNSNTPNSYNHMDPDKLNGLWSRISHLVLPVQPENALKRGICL
# [20] = biological target: Alpha-bungarotoxin (Bungarus multicinctus) (UniProt P60615); experiment: compounds binding labelled alpha-BTX control protein – biochemical, small-molecule microarray, Alexa647 label, 635/667 nm fluorescence, artefact control for SMM control protein annotation, profiling panel (AID 1117); details: alpha-BTX-A647 binding fluorescence, higher = more signal
# Chain of Alpha-bungarotoxin (Bungarus multicinctus) (P60615 whole entry, looked up): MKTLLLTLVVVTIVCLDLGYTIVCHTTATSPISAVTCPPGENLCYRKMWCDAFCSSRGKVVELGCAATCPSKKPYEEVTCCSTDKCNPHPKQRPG
Structure (SMILES),composite z-score [1],composite z-score [2],composite z-score [3],z-score [4],composite z-score [5],composite z-score [6],composite z-score [7],composite z-score [8],composite z-score [9],composite z-score [10],composite z-score [11],z-score [12],composite z-score [13],composite z-score [14],composite z-score [15],composite z-score [16],composite z-score [17],composite z-score [18],composite z-score [19],composite z-score [20]
COC(=O)C1=CC(CCCO)=CC(C2CC2)N(C)C=C1C(=O)OC (stereo not given),0.948,-0.302,0.41,-0.519 (inactive),-0.259,-0.302,-0.0025,0.481,-0.673,0.576,-0.105,-0.902,-0.087,0.727,0.295,-0.184,0.449,-0.328,1.03,-0.24
COCCOC(=O)N1C(=O)[C@@]2(c3cc(C#CC4=CCCCC4)ccc31)[C@H](C(=O)N1CCCCCCC1)[C@H]1C(=O)O[C@H](c3ccccc3)[C@H](c3ccccc3)N1[C@@H]2c1ccc(O)cc1,0.376,0.923,1,-0.802 (inactive),0.277,0.409,0.285,0.735,0.163,1.41,1.26,-1.35,0.134,0.765,0.522,-0.001,0.156,-0.0901,0.775,0.743
Cc1ccc(S[C@]2(C(=O)O)CC(=O)N(Cc3cc(C(F)(F)F)cc(C(F)(F)F)c3)[C@@H]2c2ccc(CO)cc2)cc1,1.2,0.326,1.14,-0.262 (inactive),-1.65,-1.03,-1.89,-1.92,-2.26,-0.131,-0.0234,-0.0295,-2.28,-0.743,0.168,-0.226,-0.0483,-0.0733,-0.155,-0.876
CN1C(=O)C2C=CC(C(O)C#Cc3ccccc3)N(Nc3ccccc3)C2C1=O (stereo not given),1.58,0.932,0.891,1.24 (inactive),1.33,1.31,0.56,1.42,-0.184,0.926,1.45,0.234,0.302,1.18,0.533,0.0381,-0.0243,1.35,1.11,1.35
CCCCN1CC=CC23O[C@@H]4/C=C\CCC(C)OC(=O)C4[C@H]2C(=O)N(C(CO)C(C)C)[C@@H]3C1=O (stereo not given in full),1.73,-0.207,-0.176,0.0563 (inactive),0.384,0.347,-0.474,0.167,0.125,1.14,-0.164,-0.768,-0.406,-0.708,-0.926,-0.0403,0.186,-0.278,1.36,-0.312
Cc1cc(C)c(C(O)C2C=CC3C(=O)N(c4ccccc4)C(=O)C3N2Nc2ccc(C(C)C)cc2)c(C)c1 (stereo not given),0.68,1.19,1.08,-0.00156 (inactive),0.978,1.25,-0.0206,0.818,-0.0403,0.202,-0.9,0.437,0.229,2.15,1.37,0.0792,0.664,1.21,1.27,2.85
O=C1NC(=O)C2C1C=CC(C(O)CCc1ccccc1)N2Nc1ccc(Cl)cc1Cl (stereo not given),0.187,1.39,1.29,1.5 (inactive),0.265,0.107,-0.973,0.195,-0.743,1.28,-0.72,-0.271,-0.448,1.54,0.819,0.539,-0.0571,1.04,1.97,2.65
O[C@@H](Cc1ccccc1)[C@@H](/C=C/C1CC1)N(CC#Cc1ccccc1)Cc1cccc(Cl)c1,-0.546,0.232,1.34,-1.61 (inactive),-1.72,-1.01,-1.69,-1.54,-1.49,0.285,-0.55,-1.52,-1.61,-0.738,0.352,-0.275,-0.147,-0.196,-0.565,-0.0369
C=CCOC(=O)[C@H]1[C@@H]2C(=O)O[C@@H](c3ccccc3)[C@@H](c3ccccc3)N2[C@@H](c2ccc(OCCOC(=O)[C@@H]3C[C@@H]4C(=O)N5CCC[C@H]5C(=O)N4[C@@H]3c3ccc(O)cc3)cc2)[C@]12C(=O)Nc1ccc(I)cc12,0.637,-0.102,0.357,0.431 (inactive),0.53,0.195,0.482,0.594,1.39,0.372,-0.0566,-1.71,0.621,0.793,0.29,-0.117,-0.155,0.633,0.521,0.881
O=C1O[C@H](c2ccccc2)[C@H](c2ccccc2)N2[C@H]1[C@@H](C(=O)Nc1nc3ccccc3s1)[C@]1(C(=O)Nc3ccc(C#CC4(O)CCCCCC4)cc31)[C@H]2c1ccccc1OCCO,1.55,-0.074,-0.353,-0.215 (inactive),1.35,1.33,0.49,1.32,0.452,-0.0311,1.37,-2.69,0.561,1.04,-0.243,0.0068,0.0469,0.345,1.34,0.0934
C[C@H]1NC(=O)[C@@]23C(=O)N[C@@H](Cc4ccccc4)C2[C@H](C)[C@@]2(C)O[C@H]2C3/C=C/C/C=C\CNC(=O)[C@H](Cc2ccccc2)NC1=O (stereo not given in full),1.29,-0.354,-0.427,0.106 (inactive),0.932,0.138,0.199,1.01,0.689,1.34,0.395,-1.02,0.154,0.15,-0.849,-0.0445,-0.0533,-0.196,-0.285,0.107
